Assay results from ChEMBL document CHEMBL4513154, “CO-ADD screening of Jain University (India) compounds”.
Results with a measured potency or affinity are listed apart.

system: Staphylococcus aureus; conditions: Concentration 32 ug.mL-1; ASSAY_TEST Inhibition of Bacterial Growth; detection method Absorption (OD600); MEDIA CAMHB; plate type 384well; NBS; CORNING #3640; time 18 hr

Row | Compound | Inhibition
1 | N#Cc1ccccc1-c1ccc(Cn2c(-c3cscn3)nc3ccccc32)cc1 | 0.09%
2 | Clc1ccc2nc(-c3cscn3)n(Cc3ccccc3)c2c1 | -8.96%
3 | O=[N+]([O-])c1ccc(Cn2c(-c3cscn3)nc3ccccc32)cc1 | 0.92%
4 | CCc1ccc(Nc2nc(N)c(-c3nc4ccccc4c(=O)n3-c3ccccc3)s2)cc1 | 14.54%
5 | CCc1ccc(Nc2nc(N)c(-c3nc4ccccc4c(=O)n3-c3ccc(CC)cc3)s2)cc1 | 1.66%
6 | Nc1nc(Nc2ccccc2)sc1-c1nc2ccccc2c(=O)n1-c1ccc(Cl)cc1 | 3.1%
7 | Clc1cccc2[nH]c(-c3cscn3)nc12 | -11.71%
8 | CCc1ccc(Nc2nc(N)c(-c3nc4ccccc4c(=O)n3-c3ccc(Cl)cc3)s2)cc1 | 11.42%
9 | N#Cc1ccccc1-c1ccc(Cn2c(-c3cscn3)nc3ccc(Cl)cc32)cc1 | -8.21%
10 | Cn1c(-c2cscn2)nc2c(Cl)cccc21 | -0.57%
11 | CC(C)c1ccc(Cn2c(-c3cscn3)nc3c(Cl)cccc32)cc1 | 1.32%
12 | N#Cc1ccccc1-c1ccc(Cn2c(-c3cscn3)nc3c(Cl)cccc32)cc1 | 2.86%
13 | Nc1nc(Nc2ccc(Cl)cc2)sc1-c1nc2ccccc2c(=O)n1-c1ccccc1 | 3.07%
14 | Clc1ccc2c(c1)nc(-c1cscn1)n2Cc1ccccc1 | -3.7%
15 | Fc1cc(Cn2c(-c3cscn3)nc3c(Cl)cccc32)cc(C(F)(F)F)c1 | 6.77%
16 | CCc1ccc(-n2c(-c3sc(Nc4ccccc4)nc3N)nc3ccccc3c2=O)cc1 | 9.22%
17 | Clc1cccc2c1nc(-c1cscn1)n2Cc1ccccc1 | -5.58%
18 | N=C(Nc1ccccc1Cl)c1cscn1 | 4.17%
19 | Cn1c(-c2cscn2)nc2cc(Cl)ccc21 | -4.5%
20 | N#Cc1ccccc1-c1ccc(Cn2c(-c3cscn3)nc3cc(Cl)ccc32)cc1 | -3.28%
21 | N=C(Nc1ccccc1)c1cscn1 | -2.93%
22 | N#Cc1ccc(Cn2c(-c3cscn3)nc3c(Cl)cccc32)cc1 | -3.58%
23 | Nc1nc(Nc2ccccc2)sc1-c1nc2ccccc2c(=O)n1-c1ccccc1 | 10.63%

system: Escherichia coli; conditions: Concentration 32 ug.mL-1; ASSAY_TEST Inhibition of Bacterial Growth; detection method Absorption (OD600); MEDIA CAMHB; plate type 384well; NBS; CORNING #3640; time 18 hr

Row | Compound | Inhibition
24 | N#Cc1ccccc1-c1ccc(Cn2c(-c3cscn3)nc3ccccc32)cc1 | -0.92%
25 | Clc1ccc2nc(-c3cscn3)n(Cc3ccccc3)c2c1 | -8.13%
26 | O=[N+]([O-])c1ccc(Cn2c(-c3cscn3)nc3ccccc32)cc1 | -6.04%
27 | CCc1ccc(Nc2nc(N)c(-c3nc4ccccc4c(=O)n3-c3ccccc3)s2)cc1 | -0.69%
28 | CCc1ccc(Nc2nc(N)c(-c3nc4ccccc4c(=O)n3-c3ccc(CC)cc3)s2)cc1 | -1.71%
29 | Nc1nc(Nc2ccccc2)sc1-c1nc2ccccc2c(=O)n1-c1ccc(Cl)cc1 | -14.74%
30 | Clc1cccc2[nH]c(-c3cscn3)nc12 | -6.5%
31 | CCc1ccc(Nc2nc(N)c(-c3nc4ccccc4c(=O)n3-c3ccc(Cl)cc3)s2)cc1 | 0.09%
32 | N#Cc1ccccc1-c1ccc(Cn2c(-c3cscn3)nc3ccc(Cl)cc32)cc1 | -6.57%
33 | Cn1c(-c2cscn2)nc2c(Cl)cccc21 | -9.25%
34 | CC(C)c1ccc(Cn2c(-c3cscn3)nc3c(Cl)cccc32)cc1 | -0.45%
35 | N#Cc1ccccc1-c1ccc(Cn2c(-c3cscn3)nc3c(Cl)cccc32)cc1 | 1.52%
36 | Nc1nc(Nc2ccc(Cl)cc2)sc1-c1nc2ccccc2c(=O)n1-c1ccccc1 | -2.8%
37 | Clc1ccc2c(c1)nc(-c1cscn1)n2Cc1ccccc1 | -7.11%
38 | Fc1cc(Cn2c(-c3cscn3)nc3c(Cl)cccc32)cc(C(F)(F)F)c1 | 3.26%
39 | CCc1ccc(-n2c(-c3sc(Nc4ccccc4)nc3N)nc3ccccc3c2=O)cc1 | -7.31%
40 | Clc1cccc2c1nc(-c1cscn1)n2Cc1ccccc1 | -9.3%
41 | N=C(Nc1ccccc1Cl)c1cscn1 | 18.4%
42 | Cn1c(-c2cscn2)nc2cc(Cl)ccc21 | -10.62%
43 | N#Cc1ccccc1-c1ccc(Cn2c(-c3cscn3)nc3cc(Cl)ccc32)cc1 | -8.05%
44 | N=C(Nc1ccccc1)c1cscn1 | 3.08%
45 | N#Cc1ccc(Cn2c(-c3cscn3)nc3c(Cl)cccc32)cc1 | -8.14%
46 | Nc1nc(Nc2ccccc2)sc1-c1nc2ccccc2c(=O)n1-c1ccccc1 | 1.98%
